Calls of active or inactive are those of the source. How the source made its calls: active means hit-call score of the fitted dose curve at least 0.9, where 1 is the maximum; inactive means score below 0.9.
read-out: Cytochrome P450 (CYP1A2), CYP1A2 (gene 1544); assay: LTEA_HepaRG_CYP1A2: Life Technologies and Expression Analysis (LTEA) Assay for Cytochrome P450 (CYP1A2) using HepaRG (AID 2283479); settings: mRNA level, 48 h; actives raise or lower the signal;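 on AC50: TaqMan qRT-PCR transcript level normalized to ACTB GAPDH and POLR2A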
Experimental: LTEA_HepaRG is a cell based, multiplexed-readout assay that uses HepaRG, a human liver cell line, with measurements taken at 48 hours after chemical dosing on a 96-well plate.LTEA_HepaRG_CYP1A2 is one of 102 assay component(s) measured in the LTEA HepaRG cell culture assay. It is a marker of NR mediated metabolism.Data from the assay component LTEA_HepaRG_CYP1A2 was analyzed into 1 endpoint. This assay endpoint, LTEA_HepaRG_CYP1A2, was analyzed with bidirectional fitting relative to DMSO as the negative control and baseline of activity. Using a type of inducible reporter, measures of mRNA induction for gain or loss-of-signal activity can be used to understand regulation of transcription factor activity. To generalize the intended target to other relatable targets, this assay endpoint is annotated to the cyp intended target family, where the subfamily is xenobiotic metabolism.
A total of 1060 chemcials from the ToxCast library were tested in eight-point concentration-response experiments. Cell culture and cytotoxicity assays were conducted at Thermo Fisher Scientific's Custom Services facility (Madison, WI). A single lot of human HepaRG cells (Thermo Fisher Scientific, Frederick, MD) was used for the cell culture experiments. 96-well format collagen type I coated plates of human HepaRG cells were prepared using established methods. Briefly, cryopreserved HepaRG cells were thawed, plated at a density of approximately 100,000 cells/well in HepaRG Thaw, Plate, and General Purpose media (HPRG770, Thermo Fisher Scientific), and incubated for 48 hours. 0.5% DMSO was selected as vehicle control to balance the requisite need of DMSO in HepaRG cultures to maintain differentiation (for example, baseline metabolism, proportions of hepatocytes vs. cholangiocytes), while enabling further hepatic receptor pathway activation (for example, PXR and CAR) in response to chemical exposure. 48 hours after plating, the culture medium was replaced with HepaRG Serum-Free Incudtion Media. Cells were exposed to each test chemical in duplicate and maintained in CO2 incubators for another 48 hours. Chemical plates were thawed to room temperature and 200x concentrations of treatment groups were prepared. 8-point conentration-reponse curves were made with the highest exposure at 100 uM, followed by half-log dilutions, all in 0.5% DMSO. Each test plate contained variouse controls, induction positive controls (1mM phenobarbital), cytotoxicity positive controls ([…] aflatoxin B1), vehicle controls (0.5% DMSO), and total lysis controls (0.5% DMSO). Cell morphology images were taken using an Essen IncuCyte FLR automated microscope, with six 96-well plates imaged in about 24 minutes. Images were captured and exported and JPEG files. Spent culture media was transfered to black-well plates for the LDH assay, and remaining media was sorted at -80 C for later use. Cells were treated with RLT buffer and frozen until shipped for gene expression analysis. Total RNA was isolated from the cell suspension in 75 uL of Buffer RLT (Qiagen, Germantown, MD 20874) by Quintiles/Expression Analysis (Durham, NC) using a custom isolation procedure. Total RNA from each plate well was transferred to a preamplification plate. Fluidigm's 96.96 Dynamic ArrayTM (Fluidigm, Amsterdam, the Netherlands) technology was used for gene expression analyses by quantitative reverse transcription polymerase chain reaction (qRT-PCR, performed by Quintiles/Expression Analysis, Durham, NC)89. Standard TaqManTM Assays (Applied Biosystems/ThermoFisher Scientific, Foster City, CA) were used to assess the expression of 93 genes selected based on their selectivity and sensitivity to important hepatic receptors known to be modulated by environmental chemicals; importance in human hepatocyte functionality; and hepatotoxicity. […]

SMILES | outcome | AC50
OCC(CO)n1cnc(-c2ccc(F)cc2)c1-c1ccnc(Oc2ccccc2)n1 | inactive | –
C#CC(O)C(CC)CCCC (stereo not given) | inactive | –
CN(C)CCCN1c2ccccc2Sc2ccc(Cl)cc21 | – | 19.4 µM (active)
CCCC(=O)O | inactive | –
CC(=O)OC1CC(C)OC(C)O1 (stereo not given) | – | 50 µM (active)
CC(=O)O | inactive | –
CC(C)NCC(O)c1ccc(O)c(O)c1 (stereo not given) | – | 0.204 µM (active)
O=C1NC(=O)C(c2ccccc2)(c2ccccc2)N1 | – | 50 µM (active)
CCOCCOCCO | inactive | –
C=CCc1ccc(OC)c(OC)c1 | inactive | –
NC1CCCCC1 | inactive | –
O=C(O)c1[nH]n(-c2ccc(S(=O)(=O)O)cc2)c(=O)c1N=Nc1ccc(S(=O)(=O)O)cc1 | – | 14.8 µM (active)
COc1ccc(C(=O)Nc2nc3ccccc3c(NCc3ccccc3)c2C#N)cc1 | – | 3 µM (active)
C/C=C/c1ccc(OC)cc1 | inactive | –
O=C(O)CN(CC(=O)O)CC(=O)O | – | 45.8 µM (active)
CC(=O)S[C@H](C(=O)N[C@H]1Cc2ccccc2[C@H]2CCC[C@@H](C(=O)O)N2C1=O)C(C)C | inactive | –
O=NO | inactive | –
O=C(NS(=O)(=O)/C=C/c1cccs1)c1ccc(F)cc1Br | inactive | –
CCCCC(CC)COC(=O)CCCCCCCC(=O)OCC(CC)CCCC (stereo not given) | inactive | –
CC(C)c1cccc(C(C)C)c1 | inactive | –

SMILES | outcome | AC50
CCc1cc(C2=C(C(=O)O)N(c3ccccc3C(F)(F)F)S(=O)(=O)c3ccccc32)cc2c1OCO2 | inactive | –
CCN(CC)CCOc1ccc(C(=C(Cl)c2ccccc2)c2ccccc2)cc1 | inactive | –
CC(=O)OCC(COC(C)=O)OC(C)=O | inactive | –
CC(N)=O | inactive | –
CCCCC(CC)COP(=O)(OCC(CC)CCCC)OCC(CC)CCCC (stereo not given) | – | 24.6 µM (active)
O=C(N[C@@H](c1ccccc1)[C@@H]1CCCCN1)c1cccc(C(F)(F)F)c1Cl | inactive | –
Nc1nc(Cl)nc2c1ncn2[C@H]1C[C@H](O)[C@@H](CO)O1 | – | 0.715 µM (active)
C=CCCCCCCCCCCCC | – | 50 µM (active)
CCCCCCCC(=O)OC | inactive | –
CC(C)(O)c1ccc(CNC(=O)c2cccnc2Oc2ccc(F)cc2)cc1 | inactive | –
COc1ccc(OC(F)(F)F)cc1CN[C@H]1CCCN[C@H]1c1ccccc1 | – | 15.8 µM (active)
Nc1nc(=S)c2[nH]cnc2[nH]1 | – | 3.04 µM (active)
O=C(O)CC(O)(CC(=O)O)C(=O)O | inactive | –
CC(=O)O[C@]1(C(C)=O)CC[C@H]2[C@@H]3C=C(Cl)C4=CC(=O)[C@@H]5C[C@@H]5[C@]4(C)[C@H]3CC[C@@]21C | – | 78.7 µM (active)
Cc1ccc(C(C)(C)C)c(O)c1 | – | 25.6 µM (active)
CCc1nc(N)nc(N)c1-c1ccc(Cl)cc1 | – | 23.8 µM (active)
CC(COCC(C)OC(=O)c1ccccc1)OC(=O)c1ccccc1 (stereo not given) | inactive | –
COC(=O)CCCC(=O)OC | inactive | –
CC(=O)CC(c1ccccc1)c1c(O)c2ccccc2oc1=O (stereo not given) | inactive | –
CCCCOC(=O)CCCCC(=O)OCCCC | – | 50 µM (active)
